Reference: PubChem BioAssay AID1745849 (National Center for Advancing Translational Sciences (NCATS), 2022)
About 320 (15%) of roughly 2,100 compounds were called active. About 52% were inconclusive and are not listed. Calls come from the whole dose curve; as a rule, active = well fitted cell-killing curve with a large enough effect; inconclusive = small, poorly fitted or top-dose-only effect, or effect the other way; inactive = flat fitted curve, though single readings scatter. The list shows a part of the results. Entries that show only a call come without a potency.

assay: Viability Counterscreen for CMV-Luciferase Assay of Inhibitors of ATXN expression; conditions: HEK-293 CMV-luciferase cells viability, protease fluorescence, 24 h; note: nearly all actives have a fitted effect of over 55% in size
Outline: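 In the same wells, a multiplexed format measured viability and then the CMV-luciferase signal in HEK-293 cells following 24 hr compound exposure at several concentrations. The viability substrate was Gly-Phe-AFC at 25 uM final.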
Potency is the fitted concentration of half-maximal effect.

| SMILES | Potency |
| --- | --- |
| Oc1ccc(Cl)c2cccnc12 | inactive |
| COc1ccc(Br)cc1C(=O)NC(=S)Nc1ccc(CN2CCOCC2)cc1 | inactive |
| CC1CCN(C(=O)c2cc3nc(-c4ccccc4)cc(-c4ccccc4)n3n2)CC1 | inactive |
| COc1ccc(Br)cc1C(=O)Nc1ccccc1N1CCN(C(=O)c2ccccc2)CC1 | inactive |
| CCc1ccc(-c2nc(CS(=O)CC(=O)NCc3ccco3)c(C)o2)cc1 (centres undefined) | inactive |
| c1cnc2c(c1)ccc1cccnc12 | 5.01 µM (active) |
| Cc1ccc(S(=O)(=O)/N=C(\Sc2ccccc2)c2ccccc2)cc1 | 15.8 µM (active) |
| Cc1ccc(/C=C2\SC(=S)N(CCCC(=O)Nc3ccc(O)cc3)C2=O)cc1 | inactive |
| CCN(CC)C(=O)c1cccc(-c2csc(C(C)(O)c3cccc(F)c3)n2)c1 (centres undefined) | inactive |
| COc1ccc(C(=O)Cn2c(C(=O)/C=C/c3ccccc3)nc3ccccc32)cc1 | 3.16 µM (active) |
| Cc1cc(C)c(CSc2ncc(-c3ccc([N+](=O)[O-])cc3)[nH]2)c(C)c1 | inactive |
| C/C(=N\NC(=O)c1ccc(CN2CCc3ccccc3C2)cc1)c1ccccc1O | inactive |
| CN(C)CCNc1ccc2ncn3c4ccc(O)cc4c(=O)c1c23 | inactive |
| CCN1c2ccccc2NC2N=C(OC)C(c3ccccc3)C21 (centres undefined) | 12.6 µM (active) |
| COc1ccccc1C(CCNCc1ccccc1)c1ccc(OC(C)C)cc1 (centres undefined) | inactive |
| NS(=O)(=O)c1ccc(Nc2nc(-c3ccc(F)cc3)cs2)cc1 | inactive |
| Cc1cc(Cl)ccc1-c1cc2nc(NCCCN(C)C)n(C)c(=O)c2s1 | inactive |
| CNc1ccc(Br)cc(C(=O)/C=C/c2ccc3c(c2)OCO3)c1=O | inactive |
| CCCc1cc(C(=O)Nc2ccc(C(=O)c3ccc(C)cc3)cc2)n(C)n1 | inactive |
| NC(=O)CC(NC(=O)Cc1ccc(Br)cc1)c1ccc(NC2CCCC2)c([N+](=O)[O-])c1 (centres undefined) | 3.16 µM (active) |
| Cn1c(SCC(=O)N/N=C/c2ccc([N+](=O)[O-])s2)nnc1-c1ccccc1 | 20 µM (active) |
| CCCCOc1ccc(NC2=NC3(CCCC3)N=C(N)N2)cc1 | inactive |

| SMILES | Potency |
| --- | --- |
| Cc1ccccc1Oc1cc(NC(=O)CCCn2nc(C)c([N+](=O)[O-])c2C)cc([N+](=O)[O-])c1 | inactive |
| CCNc1ccc(Br)cc(C(=O)/C=C/c2ccccc2Cl)c1=O | inactive |
| COC(=O)c1ccc(Oc2nc(NC(C)C)nc(N(C)C)n2)cc1 | inactive |
| COc1ccccc1N(C)S(=O)(=O)c1ccc(C(=O)Nc2ccc(N3CCOCC3)cc2)cc1 | inactive |
| Clc1ccccc1C(c1ccccc1)(c1ccccc1)n1ccnc1 | inactive |
| CC(=O)NC(C)c1cc(Cl)c2cccnc2c1O (centres undefined) | inactive |
| CC(Sc1ccc(Cl)cc1)C(=O)NNC(=O)c1ccccc1O (centres undefined) | inactive |
| COC1=C(C)C(O)=C(C(=O)/C=C/c2ccccc2)C(=O)C1(C)C | inactive |
| N#Cc1ccccc1NC(=O)C1SC(=Nc2ccccc2)C(C(=O)Nc2ccc(Cl)cc2)=C1N (centres undefined) | inactive |
| Cc1[nH]n(-c2ccccc2)c(=O)c1C=Nc1cccc2cccnc12 | inactive |
| O=C(Cn1cnc([N+](=O)[O-])c1)Nc1cc(Oc2ccc(Cl)cc2Cl)cc([N+](=O)[O-])c1 | inactive |
| Cc1cc(C)n(CCC(=O)N/N=C/c2ccc(O)cc2O)n1 | inactive |
| O=[N+]([O-])c1ccc(NC(c2ccccc2)c2ccc3cccnc3c2O)cc1 (centres undefined) | 11.2 µM (active) |
| CC(=O)N1CCCc2cc(S(=O)(=O)N3CCCC(C(=O)N4CCN(c5cc(C)ccc5C)CC4)C3)ccc21 (centres undefined) | inactive |
| Oc1ccc(C[C@@H]2CNCCN2CCc2cc(C(F)(F)F)cc(C(F)(F)F)c2)cc1 | inactive |
| Cc1cccc(CN2C(=O)/C(=C\c3ccc(C(=O)NCCN4CCOCC4)cc3)Sc3ccccc32)c1 | inactive |
| O=c1oc2ccccc2c(O)c1Cc1cc(Cl)c2cccnc2c1O | inactive |
| O=c1c2ccccc2sc2c(CO)ccc(NCCN3CCCCC3)c12 | 25.1 µM (active) |
| CCOc1ccc(S(=O)(=O)NCCC(=O)N2CC=C(c3ccccc3)CC2)cc1 | inactive |
| CC(=O)C(C(C)=O)c1c(Cl)c(O)c(O)c2c(C(=O)c3ccccc3)coc12 | 7.08 µM (active) |
| Cc1[nH]n(-c2cccc3ccccc23)c(=O)c1/C=N/NC(=O)c1cccc([N+](=O)[O-])c1 | 11.2 µM (active) |
| O=[N+]([O-])c1cc(Cl)c(O)c2ncccc12 | 11.2 µM (active) |

| SMILES | Potency |
| --- | --- |
| N#Cc1nc(COc2ccc(-c3ccccc3)cc2)oc1NCc1cccnc1 | inactive |
| Cc1[nH]c(=O)c(C(=O)/C=C/c2ccccc2)c2c1CCCC2 | 11.2 µM (active) |
| Cc1ccc(C)n1-c1ccc(C(=O)N2CCC(C(N)=O)CC2)cc1 | inactive |
| CC(NC(=O)Nc1cccc([N+](=O)[O-])c1)c1ccc2c(c1)OCO2 (centres undefined) | inactive |
| S=C(NCc1ccc(Cl)cc1Cl)NC1CCCCC1 | inactive |
| O=C(Nc1cccc2cccnc12)c1csc(COCCO)n1 | inactive |
| Cc1ccc(S(=O)(=O)/C(=C/Cl)NC(=O)c2ccccc2)cc1 | 17.8 µM (active) |
| C/C(=N\NC(=O)COc1cccc(C)c1)c1ccc2ccccc2c1O | inactive |
| CCN(CCCn1c(=S)[nH]c2ccc(N3CCOCC3)cc2c1=O)c1ccccc1 | inactive |
| O=C(Nc1nc(-c2ccccn2)cs1)c1ccccc1-n1cnnn1 | 7.94 µM (active) |
| COc1ccc(C(=O)c2c(C)c3ccccc3n2CC(O)CNC(C)C)cc1 (centres undefined) | 17.8 µM (active) |
| CN(Cc1ccccc1)C1=CC(=[N+]2CCCC2)CC(C)(C)C1 | inactive |
| CCc1ccc(CNC(=O)c2cc3c(C)nc4ccccc4c3o2)cc1 | inactive |
| CCOCCn1ccc2c(OCC(=O)Nc3ccc(OC)c(OC)c3)cccc2c1=O | inactive |
| CN(C)CCNC(=O)c1cccc(-c2cnc3c(NC=O)cc(-c4cccc(C(F)(F)F)c4)cn23)c1 | 22.4 µM (active) |
| CC(=O)NC(c1ccco1)c1cc(Cl)c2cccnc2c1O (centres undefined) | inactive |
| CN1CCN(c2nc(-c3ccccn3)nc3ccccc23)CC1 | inactive |
| Cn1nccc1C(=O)N1CCCC(C(=O)c2cccc3ccccc23)C1 (centres undefined) | inactive |
| Cc1ccc(CN2CC(C(=O)Nc3ncc(C)s3)CC2=O)cc1 (centres undefined) | inactive |
| Cn1c(=O)c2cc(NC(=O)Nc3cccnc3)ccc2n1Cc1ccc(Cl)cc1 | inactive |
